In the library only some 11% were active in any assay of this set; here they are far more common.
HPGD block = inhibitors of human 15-hydroxyprostaglandin dehydrogenase (HPGD); P15428; purified HPGD, NADH fluorescence kinetic, PGE2 substrate; Potency, µM, actives largely listed as inhibitors; 150,000 compounds, 4.3% hits
Target sequence (P15428 whole entry, looked up): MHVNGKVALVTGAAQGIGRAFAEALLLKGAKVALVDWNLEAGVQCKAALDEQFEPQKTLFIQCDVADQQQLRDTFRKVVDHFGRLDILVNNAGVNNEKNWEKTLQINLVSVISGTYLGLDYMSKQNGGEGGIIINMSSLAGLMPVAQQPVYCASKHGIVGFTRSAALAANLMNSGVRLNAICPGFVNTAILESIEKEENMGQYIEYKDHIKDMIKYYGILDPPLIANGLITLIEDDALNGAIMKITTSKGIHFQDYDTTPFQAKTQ
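NADH formation kinetics: reaction with 30 uM PGE2 and 1 mM NAD+ (final), 20 nM enzyme, Tris-HCl pH 8 with Tween 20, after 15 min compound preincubation at room temperature. Fluorescence change, last versus first of five reads.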
PNC inhibitor = blocks assembly of the perinucleolar compartment; 140,000 compounds, 3.1% hits; activity change (PNC), negative = inhibition, % at 10 µM; PC3M PTB-GFP, PNC prevalence imaging, 16 h; stronger effect = lower value;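 active = readout at or below -70, meaning at least 70% loss of cells showing the perinucleolar compartment, a nuclear body marking cancer cells; inconclusive = readout between -30 and a set limit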
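Compounds are pinned in duplicate onto adhered PC3M cells stably expressing GFP-tagged PTB and incubated 16 h at 37 C. Cells are then fixed, nuclei stained with Hoechst, and PNC-positive cells counted.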
ALDH1A1 block = inhibitors of human aldehyde dehydrogenase 1A1. Purified ALDH1A1, NADH fluorescence, propionaldehyde substrate. P00352. 220,000 compounds, 7.3% hits. Potency, µM (titrated, usually from 75.3 µM), actives largely listed as inhibitors
Hits are given with their value; i = inactive; ? = inconclusive; nt = no result given; ! = a repeat was not active. Unless noted, calls follow the shape of the dose curve; as a rule, active = well fitted inhibition curve with a large enough effect (not every such curve was filed as active); inconclusive = small, poorly fitted or top-dose-only effect, or another doubt; inactive = no such curve, though single readings can be large or run the other way.

SMILES	HPGD block	PNC inhibitor	ALDH1A1 block
O=C1NN(c2ccccc2)C(=O)/C1=C/c1ccc(-c2ccc(Cl)c(C(=O)O)c2)o1	nt	nt	12.6µM
CC1=CC(C)(C)N2C(=O)C3(C(C#N)=C(N)OC4=C3C(=O)CC(C)(C)C4)c3cccc1c32 (stereo unspecified)	i	i	?
Cc1ccc(-n2c(C)cc(/C=C3/C(=N)N4C(c5ccccc5)=CSC4=NC3=O)c2C)cc1	i	i	i
CS(=O)(=O)c1ccc(Cl)c(NC(=O)Cc2c(F)cccc2Cl)c1	nt	nt	i
COc1ccccc1NC(=O)CSc1nnc(-c2ccc(NC(C)=O)cc2)n1C	i	i	i
Oc1c(Cl)cc(Cl)cc1Sc1cc(Cl)cc(Cl)c1O	31.6µM!	i	23.8µM!
O=C(CCS(=O)(=O)Cc1ccccc1)N1CCN(c2ccc([N+](=O)[O-])cc2)CC1	nt	nt	25.1µM
CCCCCn1c(=O)[nH]c2cc(C(=O)NCCCN3CCC(C)CC3)ccc2c1=O	i	i	i
COc1ccc(OC)c(-c2cc(C3CCN(C(=O)OC(C)(C)C)CC3)[nH]n2)c1	nt	nt	i
CCCCCCN(C(=O)CCCCCN1C(=O)NC(c2cccc([N+](=O)[O-])c2)C(C(=O)OCc2ccccc2)=C1C)C(C(=O)NCCCC)c1ccc(OCC(=O)OC)c(C(=O)OC)c1 (stereo unspecified)	i	nt	i
Cn1c(C(=O)NCc2ccccc2)cc2oc3ccccc3c21	?	-106	?
CCOc1ccc2ncc(S(=O)(=O)c3ccc(C)cc3)c(N3CCC4(CC3)OCCO4)c2c1	nt	?	3.16µM
Cc1ccc(CN2C(=O)CNC2=S)cc1	nt	nt	i
COc1ccccc1OCCOCCOc1ccc(C)cc1[N+](=O)[O-]	i	i	?
COc1ccc(C(CC(=O)O)NC(=O)c2cccs2)cc1 (stereo unspecified)	i	-84.6	i
COCC(C)n1c(SCC(=O)N(C)C2CCS(=O)(=O)C2)nc2ccccc2c1=O (stereo unspecified)	nt	nt	i
COc1cccc(NC(=S)NNC(=O)Cn2nc(C(F)(F)F)cc2C)c1	i	i	?
COc1ccc(C(=O)N2CCC3(CCN(C(=O)Nc4ccccc4)CC3)CC2)cc1	i	nt	i
Cc1ccc(C)c(-n2c(-c3ccc4c(c3)OCO4)n[nH]c2=S)c1	?	i	?
CCN(CC)S(=O)(=O)c1ccc(-c2nnc(SCC(=O)Nc3cc(OC)cc(OC)c3)o2)cc1	i	i	13µM
CC(C)CN(CC(C)C)C(=S)Nc1ccc(Cl)cc1	nt	nt	i
Cc1cccc(N2CCN(C(=O)c3ccc(NC(=O)C4CCCO4)cc3)CC2C)c1 (stereo unspecified)	i	i	i
Cc1ccc(-c2nc(N/N=C/c3ccncc3)c3ccccc3n2)cc1	i	-83	?
CN1CCN(c2ccccc2NC(=O)c2cccc(OCc3ccccc3)c2)CC1	i	i	?
Cc1ccc(C)c(NC(=O)C(c2ccccc2)N2CCOCC2)c1 (stereo unspecified)	nt	nt	15.8µM
SMILES	HPGD block	PNC inhibitor	ALDH1A1 block
O=C1NCCCc2c1oc1cc(Br)c(O)c(Br)c21	i	i	4µM
O=C(NCCc1ccc(Cl)cc1)c1cccs1	nt	nt	i
CCN(CCCCOC(=O)c1ccc(OC)c(OC)c1)[C@@H](C)Cc1ccc(OC)cc1	i	nt	i
CCC(C)(C)C(=O)Nc1ccc(OC)cc1[N+](=O)[O-]	i	i	i
Cc1cc(C(=O)N2CCCC(CNS(=O)(=O)c3cccs3)C2)nn1C (stereo unspecified)	nt	nt	17.8µM
C=CCNc1sc(C(=O)c2ccccc2)c(N)c1C#N	i	i	?
CC(=O)c1ccc(N/C=C\C(=O)c2ccc(C)cc2)cc1	nt	nt	i
CC1CCCC/C1=N\NC(=S)NCCc1ccccc1 (stereo unspecified)	nt	nt	14µM
CC1CCCCC1NC(=O)CSc1nncs1 (stereo unspecified)	22µM	?	i
CCc1ccc(NC(=O)C2CC(=O)N=C(N)S2)cc1 (stereo unspecified)	i	i	i
O=C(Cc1nc2ccccc2[nH]1)NCc1ccco1	i	i	?
CN1C(=O)/C(=C/c2ccccc2OCc2ccccc2F)NC1=S	i	?	i
Cc1ccsc1C(=O)Nc1nc2ccccc2[nH]1	nt	nt	i
CC(=O)Nc1sc2c(c1C(c1ccncc1)N1CCOCC1)CCCC2 (stereo unspecified)	nt	nt	25.1µM
O=S1(=O)CCN(Cc2ccc(Cl)c(Cl)c2)CC1	i	i	i
O=C(O)CCN1C(=O)C(=C2CCCCCC2)SC1=S	i	?	?
COC(=O)c1ccc(Nc2cc(C)nc3ccccc23)cc1	nt	nt	i
Cn1c(Cc2ccccc2)nnc1SCC(=O)NC1CCCCC1	i	i	i
c1ccc(CNc2ccc3c(c2)ncn3C2CCCCC2)nc1	i	i	?
COCCNS(=O)(=O)c1ccc(OCC(=O)OC)c(Cl)c1	i	i	i
CCOc1cccc(-c2nnc3n2N=C(c2cc(OC)ccc2OC)CS3)c1	25µM	-99	28µM

Screening results as filed in PubChem.
